Out of some 5,500 compounds screened, about 2,000 (36%) were called active. Not shown: some 18% with an inconclusive outcome. Rule as the data show it: active = normalized growth mostly below about 0.91 (no sharp cut-off); inconclusive = no clear call, values can overlap the other calls; inactive = mostly above about 0.92. This is one part of the list.
Assay: chemical genetic growth profiling, strain panel (AID 1159580);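 also: tested at 20 µM; growth read once vehicle control cultures reached saturation at 30 °C; 1 = growth at the plate median or of vehicle wells; lower values mean less growth of the strain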
Settings: growth OD

Measured: normalized growth

O=C(O)CN1C(=O)c2cccc3cccc(c23)C1=O
inactive: S. cerevisiae deletion strains, locus YJR043C, strain POL32, stronger effect = lower value 1.03 | S. cerevisiae deletion strains, locus YJR066W, strain TOR1, stronger effect = lower value 0.975 | S. cerevisiae deletion strains, locus YKL009W, strain mrt4, stronger effect = lower value 0.987 | S. cerevisiae deletion strains, locus YKL068W, stronger effect = lower value 0.991 | S. cerevisiae deletion strains, locus YKL085W, strain MDH1 (second series), stronger effect = lower value 0.978 | S. cerevisiae deletion strains, locus YKL085W, strain MDH1, stronger effect = lower value 0.978 | S. cerevisiae deletion strains, locus YKL160W, strain elf1, stronger effect = lower value 0.956 | S. cerevisiae deletion strains, locus YKL190W, strain CNB1, stronger effect = lower value 1 | S. cerevisiae deletion strains, locus YKR001C, strain vps1, stronger effect = lower value 1.01 | S. cerevisiae deletion strains, locus YKR026C, strain gcn3, stronger effect = lower value 0.996 | S. cerevisiae deletion strains, locus YKR091W, strain srl3, stronger effect = lower value 0.986 | S. cerevisiae deletion strains, locus YLL001W, strain dnm1, stronger effect = lower value 0.966 | S. cerevisiae deletion strains, locus YLL026W, stronger effect = lower value 0.996 | S. cerevisiae deletion strains, locus YLL041C, strain sdh2, stronger effect = lower value 0.983 | S. cerevisiae deletion strains, locus YLR027C, strain aat2, stronger effect = lower value 0.996 | S. cerevisiae deletion strains, locus YLR039C, strain RIC1, stronger effect = lower value 1 | S. cerevisiae deletion strains, locus YLR058C, strain SHM2, stronger effect = lower value 1 | S. cerevisiae deletion strains, locus YLR102C, strain apc9, stronger effect = lower value 0.986 | S. cerevisiae deletion strains, locus YLR113W, strain HOG1, stronger effect = lower value 0.935 | S. cerevisiae deletion strains, locus YLR221C, strain rsa3, stronger effect = lower value 0.977 | S. cerevisiae deletion strains, locus YLR258W, strain gsy2, stronger effect = lower value 0.988 | S. cerevisiae deletion strains, locus YLR262C, strain YPT6 (second series), stronger effect = lower value 0.947 | S. cerevisiae deletion strains, locus YLR262C, strain YPT6, stronger effect = lower value 0.985 | S. cerevisiae deletion strains, locus YLR268W, strain sec22, stronger effect = lower value 0.983 | S. cerevisiae deletion strains, locus YLR320W, strain mms22, stronger effect = lower value 0.944 | S. cerevisiae deletion strains, locus YLR330W, strain CHS5, stronger effect = lower value 0.989 | S. cerevisiae deletion strains, locus YLR342W, strain FKS1 (second series), stronger effect = lower value 1.02 | S. cerevisiae deletion strains, locus YLR342W, strain FKS1, stronger effect = lower value 0.978 | S. cerevisiae deletion strains, locus YLR357W, strain rsc2, stronger effect = lower value 0.965 | S. cerevisiae deletion strains, locus YLR370C, strain arc18, stronger effect = lower value 0.973 | S. cerevisiae deletion strains, locus YLR371W, strain rom2, stronger effect = lower value 0.989 | S. cerevisiae deletion strains, locus YLR384C, strain iki3, stronger effect = lower value 0.973 | S. cerevisiae deletion strains, locus YLR418C, strain cdc73, stronger effect = lower value 0.988 | S. cerevisiae deletion strains, locus YML016C, strain PPZ1, stronger effect = lower value 1 | S. cerevisiae deletion strains, locus YML032C, strain rad52, stronger effect = lower value 1 | S. cerevisiae deletion strains, locus YML120C, strain ndi1, stronger effect = lower value 0.958 | S. cerevisiae deletion strains, locus YML124C, strain tub3, stronger effect = lower value 0.999 | S. cerevisiae deletion strains, locus YMR058W, strain fet3, stronger effect = lower value 0.98 | S. cerevisiae deletion strains, locus YMR078C, strain ctf18, stronger effect = lower value 0.982 | S. cerevisiae deletion strains, locus YMR125W, strain sto1, stronger effect = lower value 0.979 | S. cerevisiae deletion strains, locus YMR129W, stronger effect = lower value 0.996 | S. cerevisiae deletion strains, locus YMR205C, strain PFK2, stronger effect = lower value 0.954 | S. cerevisiae deletion strains, locus YMR223W, strain ubp8, stronger effect = lower value 0.977 | S. cerevisiae deletion strains, locus YMR231W, strain pep5, stronger effect = lower value 0.992 | S. cerevisiae deletion strains, locus YMR307W, strain GAS1, stronger effect = lower value 1.01 | S. cerevisiae deletion strains, locus YNL067W, strain RPL9B, stronger effect = lower value 1.05 | S. cerevisiae deletion strains, locus YNL071W, strain lat1, stronger effect = lower value 0.933 | S. cerevisiae deletion strains, locus YNL153C, strain GIM3, stronger effect = lower value 1.08 | S. cerevisiae deletion strains, locus YNL183C, strain NPR1, stronger effect = lower value 0.953 | S. cerevisiae deletion strains, locus YNL209W, strain ssb2, stronger effect = lower value 0.986 | S. cerevisiae deletion strains, locus YNL233W, strain BNI4, stronger effect = lower value 1.03 | S. cerevisiae deletion strains, locus YNL248C, strain rpa49, stronger effect = lower value 0.969 | S. cerevisiae deletion strains, locus YNL250W, strain rad50, stronger effect = lower value 0.941 | S. cerevisiae deletion strains, locus YNL271C, strain bni1, stronger effect = lower value 0.998 | S. cerevisiae deletion strains, locus YNL298W, strain CLA4, stronger effect = lower value 0.984 | S. cerevisiae deletion strains, locus YNL307C, strain MCK1, stronger effect = lower value 0.994 | S. cerevisiae deletion strains, locus YNL322C, strain KRE1 (second series), stronger effect = lower value 0.987 | S. cerevisiae deletion strains, locus YNR049C, strain mso1, stronger effect = lower value 0.981 | S. cerevisiae deletion strains, locus YNR052C, strain pop2, stronger effect = lower value 0.969 | S. cerevisiae deletion strains, locus YOL006C, strain TOP1, stronger effect = lower value 1.08 | S. cerevisiae deletion strains, locus YOL012C, strain htz1 0.878 | S. cerevisiae deletion strains, locus YOL147C, strain pex11, stronger effect = lower value 0.988 | S. cerevisiae deletion strains, locus YOR001W, strain rrp6, stronger effect = lower value 0.974 | S. cerevisiae deletion strains, locus YOR061W, strain CKA2, stronger effect = lower value 1.01 | S. cerevisiae deletion strains, locus YOR069W, strain VPS5, stronger effect = lower value 0.998 | S. cerevisiae deletion strains, locus YOR070C, strain gyp1, stronger effect = lower value 0.99 | S. cerevisiae deletion strains, locus YOR080W, strain dia2, stronger effect = lower value 0.989 | S. cerevisiae deletion strains, locus YOR083W, strain WHI5, stronger effect = lower value 0.967 | S. cerevisiae deletion strains, locus YOR106W, strain vam3, stronger effect = lower value 0.955 | S. cerevisiae deletion strains, locus YOR136W, strain idh2, stronger effect = lower value 0.991 | S. cerevisiae deletion strains, locus YOR144C, strain elg1, stronger effect = lower value 0.987 | S. cerevisiae deletion strains, locus YOR184W, strain ser1, stronger effect = lower value 1.02 | S. cerevisiae deletion strains, locus YOR231W, strain MKK1, stronger effect = lower value 0.977 | S. cerevisiae deletion strains, locus YOR265W, strain rbl2, stronger effect = lower value 0.985 | S. cerevisiae deletion strains, locus YOR270C, strain vph1, stronger effect = lower value 0.876 | S. cerevisiae deletion strains, locus YOR290C, strain snf2, stronger effect = lower value 0.943 | S. cerevisiae deletion strains, locus YOR316C, strain cot1, stronger effect = lower value 0.992 | S. cerevisiae deletion strains, locus YPL051W, strain arl3, stronger effect = lower value 0.97 | S. cerevisiae deletion strains, locus YPL078C, strain atp4, stronger effect = lower value 0.976 | S. cerevisiae deletion strains, locus YPL106C, strain sse1, stronger effect = lower value 0.954 | S. cerevisiae deletion strains, locus YPL240C, strain hsp82, stronger effect = lower value 0.98 | S. cerevisiae deletion strains, locus YPL256C, strain CLN2, stronger effect = lower value 0.961 | S. cerevisiae deletion strains, locus YPR119W, strain clb2, stronger effect = lower value 0.987 | S. cerevisiae deletion strains, locus YPR141C, strain kar3, stronger effect = lower value 0.994 | S. cerevisiae deletion strains, locus YPR163C, strain tif3, stronger effect = lower value 0.99 | S. cerevisiae deletion strains, locus YPR167C, strain met16, stronger effect = lower value 0.986 | S. cerevisiae deletion strains, strain wtn01, stronger effect = lower value 0.976 | S. cerevisiae strains, strain wild type, stronger effect = lower value 1
